± gives the standard deviation of the averaged measurements.
Tested on: HCC1569
Test: cell number relative to DMSO (% of DMSO); higher = more cells (less growth inhibition / toxicity)
Conditions: concentration: 10 µM; 24 h
Summary of the method: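 For HCC1569 and TDF cells, compounds at 10 µM were applied for 24 h at 37 °C in triplicate in 384-well plates. Cells were fixed in 3.7% formaldehyde, stained for H1.0 and with DAPI, and imaged at ×10 over six fields per well. The endpoint, H1.0 nuclear intensity or cell number, is shown as percent of the plate control using the median of replicates. Positional effects were smoothed for HCC1569 only.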
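Note: TDF denotes transformed human dermal fibroblasts of mesenchymal origin.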

Row | SMILES | cell number
1 | COc1cc(Oc2ccnc3cc(OC)c(OC)cc23)ccc1NC(=O)NC(C)c1nccs1 (stereo not given) | 68.5
2 | Cc1ccccc1C(OCCN(C)C)c1ccccc1.Cl (stereo not given) [Orphenadrine hydrochloride] | 100
3 | CCCCCC(O)C=CC1C(O)CC(O)C1CC=CCCCC(=O)O (stereo not given) [Dinoprost] | 100
4 | CC(=O)O.NC(N)=NN=Cc1c(Cl)cccc1Cl [Guanabenz acetate] | 104
5 | COc1cc2nc(N3CCN(C(=O)C4CCCO4)CC3)nc(N)c2cc1OC (stereo not given) [Terazosin] | 99.9
6 | C=C(C)C1CC=C(C(=O)O)CC1 (single isomer, unassigned; (-)) [(-)-Perillic acid] | 104
7 | CCCCCCCCCCCCCCCCOCC(COCC(F)(F)F)OP(=O)([O-])OC.[Li+] (stereo not given) | 102
8 | COC(=O)C1=C(C)NC(C)=C(C(=O)OC)C1c1ccccc1[N+](=O)[O-] [Nifedipine] | 99.06 ± 0.47
9 | N#CCNC(=O)c1ccc(-c2ccnc(Nc3ccc(N4CCOCC4)cc3)n2)cc1 | 64.8
10 | CN(C)CCC(CSc1ccccc1)Nc1ccc(S(=O)(=O)NC(=O)c2ccc(N3CCN(Cc4ccccc4-c4ccc(Cl)cc4)CC3)cc2)cc1[N+](=O)[O-] (stereo not given) | 30.5
11 | CC1(C)SC2C(NC(=O)COc3ccccc3)C(=O)N2C1C(=O)[O-] (stereo not given) [Pencillin V] | 100
12 | CS(=O)(=O)N1CCN(Cc2cc3nc(-c4cccc5[nH]ncc45)nc(N4CCOCC4)c3s2)CC1 | 57.3
13 | Cc1ncc([N+](=O)[O-])n1CCO [Metronidazole] | 102
14 | CS(=O)(=O)Nc1ccc([N+](=O)[O-])cc1Oc1ccccc1 [Nimesulide] | 104 ± 4.5
15 | c1ccc(-c2cnc(Nc3ccc(OCCN4CCCC4)cc3)s2)cc1 [Flt-3 Inhibitor III] | 80.3
16 | CCCCC=CCCCCCCCCC(=O)O [10(E)-Pentadecenoic acid] | 103
17 | CN(C)CCC=C1c2ccccc2CCc2ccccc21.Cl [Amitriptyline hydrochloride] | 100
18 | COc1ccc(C2Sc3ccccc3N(CCN(C)C)C(=O)C2OC(C)=O)cc1.Cl (stereo not given) [Diltiazem hydrochloride] | 101
19 | O=C(CCCN1CCC(O)(c2cccc(C(F)(F)F)c2)CC1)c1ccc(F)cc1 [Trifluperidol] | 100
20 | NS(=O)(=O)c1ccc2c(c1)C1C=CCC1C(c1ccc(Br)cc1)N2 (stereo not given) | 102

Row | SMILES | cell number
21 | CCCCCCCCCC(=O)OCC(CO)OC(=O)CCCCCCCCC (stereo not given) [1,2-Didecanoyl-glycerol (10:0)] | 102
22 | CON=C(C(=O)NC1C(=O)N2C(C(=O)[O-])=C(COC(C)=O)CSC12)c1csc(N)n1.[Na+] (stereo not given) [Cefotaxime sodium] | 103
23 | N[C@H](C(=O)O)c1cc(O)cc(O)c1 [(S)-3,5-Dihydroxyphenylglycine] | 101
24 | CC(C)CCNC(C)C1CCC2C3CC=C4CC(O)CCC4(C)C3CCC12C (stereo not given) [22-Azacholesterol] | 104
25 | CC(=O)Nc1ccc(NC(=S)NC(=O)c2ccc(C(C)(C)C)cc2)cc1 [p53 Activator (Tenovin-1)] | 96.5
26 | CCC1(O)CC2CN(CCc3c([nH]c4ccccc34)C(C(=O)OC)(c3cc4c(cc3OC)N(C)C3C(O)(C(=O)OC)C(OC(C)=O)C5(CC)C=CCN6CCC43C65)C2)C1 (stereo not given) [Vinblastine] | 53.6
27 | CC(C)(O)c1ccccc1CCC(SCC1(CC(=O)O)CC1)c1cccc(C=Cc2ccc3ccc(Cl)cc3n2)c1 (stereo not given) [Montelukast] | 101
28 | CC(C)=CCCC(C)=CCCC(C)=CCSCC(=O)O [Farnesylthoiacetic acid] | 100
29 | CC(=O)NNC(=O)N1Cc2ccccc2Oc2ccc(Cl)cc21 | 101
30 | CCCc1nc2c(C)cc(-c3nc4ccccc4n3C)cc2n1Cc1ccc(-c2ccccc2C(=O)O)cc1 [Telmisartan] | 99.7
31 | N[C@@H](Cc1c[nH]c2ccc(O)cc12)C(=O)O [5-Hydroxy-L-tryptophan] | 98.1
32 | O=C(C=Cc1ccc(O)c(O)c1)c1ccc(O)cc1O [Butein] | 74.3
33 | COc1cc(C=C(C#N)C(=O)c2ccc(O)c(O)c2)cc(I)c1O [I-OMe-Tyrphostin AG 538] | 97.2
34 | C=Cc1c(C)c2cc3[nH]c(cc4nc(cc5nc(cc1[nH]2)C(C)=C5CCC(=O)O)C(CCC(=O)O)=C4C)c(C)c3C=C [Protoporphyrin IX disodium] | 103
35 | Cc1ccc(C(=CCN2CCCC2)c2ccccn2)cc1.Cl [Triprolidine hydrochloride] | 106
36 | N#CC(=Cc1ccc(O)c(O)c1)C(=O)NCCCNC(=O)C(C#N)=Cc1ccc(O)c(O)c1 [Tyrphostin AG 537] | 101
37 | CCCCCCCCC(O)C=CC=CC=CC(O)CCCC(=O)O (stereo not given) [Leukotriene B3] | 101
38 | CC1C(=O)CCC2C1(C)CCC1C2(C)CCC2(C)C3CC(C)(C)CCC3(C)CCC12C (stereo not given) [Friedelin] | 99.5
39 | CCOC(=O)[C@H](CCc1ccccc1)N[C@@H](C)C(=O)N1C(=O)N(C)C[C@H]1C(=O)O.Cl | 107
40 | Brc1c(Br)c(Br)c2[nH]cnc2c1Br [4,5,6,7-tetrabromo-1H-benzimidazole] | 69.9
